{
  "source": "PubChem BioAssay (EPA / NIEHS)",
  "key": {"[1]": {"assay": "CCTE_Shafer_MEA_acute_synchrony_index: CCTE's Neural Acute Assay for Synchrony, Shafer Lab (AID 2284027);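 also: fitted for loss of signal so actives lower synchrony relative to DMSO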", "outline": "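Spontaneous firing of mature rat cortical networks is captured extracellularly on microelectrode arrays at 37 C, with wells needing ≥10 active electrodes. Each compound (0.03-40 uM) is judged by the change in synchrony index from baseline over 40 min.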"}, "[2]": {"assay": "CCTE_Shafer_MEA_dev_firing_rate_mean: CCTE's Neural Network Formation Assay for Mean Firing Rate, Shafer Lab (AID 2284031);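 as to AC50: curve fitted for loss of firing so AC50 reflects decreased mean firing rate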", "outline": "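Developing rat cortical networks on MEA plates undergo 12-day compound exposure. Firing frequency, averaged across active electrodes, is integrated as area under the curve over four recording days, referenced to DMSO.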"}, "[3]": {"assay": "CCTE_Shafer_MEA_dev_per_burst_spike_percent: CCTE's Neural Network Formation Assay for Percent of Spikes in a Burst, Shafer Lab (AID 2284032);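 as to AC50: fitted as a decrease in burst spike percentage below DMSO baseline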", "outline": "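Rat primary cortical neurons on 16-electrode MEA wells, dosed from plating day 0 for 12 days with renewal on DIV 5 and 9; spikes-in-bursts percentage averaged over bursting electrodes, collapsed as AUC across days 5, 7, 9, 12; loss direction versus DMSO.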"}, "[4]": {"assay": "CCTE_Shafer_MEA_dev_active_electrodes_number: CCTE's Neural Network Formation Assay for Number of Active Electrodes, Shafer Lab (AID 2284040; active = hit-call score of the fitted dose curve at least 0.9, where 1 is the maximum;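 as to AC50: potency for loss of active electrodes versus DMSO so lower counts are hits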)", "outline": "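Rat cortical primary cultures, 1.5 x 10^5 cells/well, PEI-coated MEA, laminin drop. Continuous exposure DIV 0–12; full media/compound change DIV 5, 9. Readout: electrodes with mean firing ≥5 spikes/min; AUC across days; loss vs DMSO.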"}, "[5]": {"assay": "CCTE_Shafer_MEA_dev_burst_rate: CCTE's Neural Network Formation Assay for Burst Rate, Shafer Lab (AID 2284042);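 as to AC50: potency for loss of burst rate below DMSO control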", "outline": "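Cells plated, treated day 0; recorded DIV 5, 7, 9, 12; fed and re-treated DIV 5, 9. Endpoint: bursts per recording time, active-electrode well mean, trapezoidal AUC, fitted in decreasing direction against DMSO baseline.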"}, "[6]": {"assay": "CCTE_Shafer_MEA_dev_per_burst_interspike_interval: CCTE's Neural Network Formation Assay for Burst Interspike Interval, Shafer Lab (AID 2284044);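 as to AC50: potency for a decrease of within-burst interspike interval below DMSO level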", "outline": "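Rat cortical primary cultures, 16 electrodes/well; compound from plating, renewed with full media change DIV 5 and 9. Spikes via adaptive detector; per-burst ISI well-mean over active bursting electrodes; AUC of DIV 5/7/9/12 recordings; loss-direction fit vs DMSO.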"}, "[7]": {"assay": "CCTE_Shafer_MEA_dev_burst_duration_mean: CCTE's Neural Network Formation Assay for Mean Burst Duration, Shafer Lab (AID 2284045);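 as to AC50: curve fitted for loss meaning shorter burst duration than DMSO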", "outline": "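Primary rat cortical neurons on PEI-coated 16-electrode MEA wells, exposed from plating through day 12 with compound renewed at DIV 5 and 9; spontaneous activity recorded days 5, 7, 9, 12. Well-mean burst duration collapsed as trapezoidal AUC, fitted for loss versus DMSO.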"}, "[8]": {"assay": "CCTE_Shafer_MEA_dev_interburst_interval_mean: CCTE's Neural Network Formation Assay for Mean Interburst Interval, Shafer Lab (AID 2284046)", "outline": "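Developing rat cortical networks on 48-well MEAs receive compound from the day of plating. Burst intervals from each active electrode are averaged per well, and AUC over the recording days is fitted in the negative direction against DMSO.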"}, "[9]": {"assay": "CCTE_Shafer_MEA_dev_inter_network_spike_interval_mean: CCTE's Neural Network Formation Assay for Mean Inter-network Spike Interval, Shafer Lab (AID 2284047);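 as to AC50: potency for a decrease in mean inter-network spike interval below DMSO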", "outline": "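Rat cortical cultures, 1.5 x 10^5 cells/well on 48-well MEA plates; continuous exposure days 0–12, medium and compound refreshed DIV 5, 9. Mean time between consecutive network-spike peaks; AUC across DIV 5/7/9/12; DMSO baseline, negative fitting direction.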"}, "[10]": {"assay": "CCTE_Shafer_MEA_dev_network_spike_number: CCTE's Neural Network Formation Assay for Number of Network Spikes, Shafer Lab (AID 2284048);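 as to AC50: fit as a loss of signal meaning fewer network spikes than DMSO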", "outline": "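Primary rat cortical neurons were seeded at 1.5 x 10^5 cells/well on PEI-coated 16-electrode MEA wells with laminin, exposed from plating day 0, compound renewed at DIV 5 and 9. Network spikes were recorded on days 5, 7, 9, 12 and summarized as trapezoidal AUC versus DMSO.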"}, "[11]": {"assay": "CCTE_Shafer_MEA_dev_network_spike_peak: CCTE's Neural Network Formation Assay for Mean Number of Electrodes in Network Spike, Shafer Lab (AID 2284049);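 as to AC50: fitted for loss of signal meaning fewer electrodes in network spikes than DMSO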", "outline": "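Continuous 12-day exposure of rat cortical cultures, starting at plating, on MEA plates. Endpoint: electrodes participating in network-spike peaks, AUC across DIV 5–12, DMSO as negative control.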"}, "[12]": {"assay": "CCTE_Shafer_MEA_dev_per_network_spike_spike_number_mean: CCTE's Neural Network Formation Assay for Mean Number of Spikes in a Network Spike, Shafer Lab (AID 2284053)", "outline": "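Continuous twelve-day exposure of developing rat cortical networks grown over 16 microelectrodes per well; spontaneous firing is captured at four time points, and the per-network-spike spike number is integrated over development by trapezoidal AUC.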"}, "[13]": {"assay": "CCTE_Shafer_MEA_dev_per_network_spike_spike_percent: CCTE's Neural Network Formation Assay for Percent of Spikes in a Network Spike, Shafer Lab (AID 2284054)", "outline": "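Primary rat cortical neurons on 16-electrode MEA wells (PEI-coated, laminin at plating), exposed from day 0 with renewal at DIV 5 and 9; spikes within 0.05 s of network-spike peaks over total spikes, AUC across days 5, 7, 9, 12.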"}, "[14]": {"biological_target": "Estrogen receptor (Homo sapiens) (UniProt P03372)", "sequence (P03372 whole entry, looked up)": "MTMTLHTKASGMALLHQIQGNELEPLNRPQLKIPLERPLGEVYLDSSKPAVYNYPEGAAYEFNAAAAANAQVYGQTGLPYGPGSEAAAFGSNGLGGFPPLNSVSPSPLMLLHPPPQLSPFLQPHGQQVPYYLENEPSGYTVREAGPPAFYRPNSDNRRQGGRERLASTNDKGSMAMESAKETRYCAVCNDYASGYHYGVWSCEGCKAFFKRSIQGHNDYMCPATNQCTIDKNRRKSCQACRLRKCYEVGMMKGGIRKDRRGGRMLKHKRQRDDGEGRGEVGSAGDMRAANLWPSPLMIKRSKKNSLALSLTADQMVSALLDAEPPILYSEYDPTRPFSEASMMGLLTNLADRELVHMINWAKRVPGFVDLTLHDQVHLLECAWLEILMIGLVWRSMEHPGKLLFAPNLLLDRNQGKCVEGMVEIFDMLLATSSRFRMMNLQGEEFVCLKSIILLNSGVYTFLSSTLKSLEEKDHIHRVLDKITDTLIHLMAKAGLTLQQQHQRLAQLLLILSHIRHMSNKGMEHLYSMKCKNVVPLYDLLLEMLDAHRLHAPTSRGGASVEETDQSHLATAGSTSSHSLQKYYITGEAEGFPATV", "assay": "CCTE_Deisenroth_AIME_384WELL_LUC_Active: CCTE's 384-well Estrogen Receptor Transactivation Assay with AIME metabolic competence (ERTA luciferase; metabolism positive), Deisenroth Lab (AID 2284030; active = hit-call score of the fitted dose curve at least 0.9, where 1 is the maximum)", "outline": "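Test chemicals (10-point series, 0.002 - 200 uM) were preincubated 2 hours with alginate-immobilized phenobarbital/beta-naphthoflavone-induced male Sprague Dawley rat liver S9; conditioned medium then went onto VM7Luc4E2 breast cells for 24 hour. Luciferase gain-of-signal fitted relative to 17beta-estradiol.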"}, "[15]": {"biological_target": "Estrogen receptor (Homo sapiens) (UniProt P03372)", "assay": "CCTE_Deisenroth_AIME_384WELL_LUC_Shift: CCTE's 384-well Estrogen Receptor Transactivation Assay with AIME metabolic competence data shift (ERTA luciferase; difference in metabolism positive and negative), Deisenroth Lab (AID 2284041);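 also: shift is response with S9 minus without S9 so positive means metabolism raised ER signal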", "outline": "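Here, parent compounds undergo 2 h phase I metabolism by PB/BNF-induced rat S9 before 24 h transactivation in VM7Luc4E2 cells; the curve models S9-positive minus S9-negative response over a 10-point series.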"}, "[16]": {"assay": "CCTE_Deisenroth_AIME_384WELL_CTox_Active: Cytotoxicity Assessment (CTOX) in CCTE's 384-well Estrogen Receptor Transactivation Assay with AIME metabolic competence (metabolism positive), Deisenroth Lab (AID 2284037; active = hit-call score of the fitted dose curve at least 0.9, where 1 is the maximum;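 also: activity means signal loss indicating cell death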)", "outline": "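VM7Luc4E2 breast cells received medium pre-incubated 2 h with chemical over alginate microspheres holding induced male Sprague Dawley rat liver S9; viability read 24 h later by protease-substrate fluorescence. Loss of signal, bidirectional fit, 0.002–200 uM.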"}, "[17]": {"assay": "CCTE_Deisenroth_AIME_384WELL_CTox_Inactive: Cytotoxicity Assessment (CTOX) in CCTE's 384-well Estrogen Receptor Transactivation Assay without AIME metabolic competence (metabolism negative), Deisenroth Lab (AID 2284039; active = hit-call score of the fitted dose curve at least 0.9, where 1 is the maximum;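 also: cell viability via live-cell protease substrate cleaved to fluorescent probe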)", "outline": "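Metabolism-negative arm: chemicals (10-point, 0.002 - 200 uM) preincubated 2 h with alginate-water lids, medium moved onto VM7Luc4E2 cells for 24 h. Fluorescent live-cell protease readout; bidirectional curve fit.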"}},
  "note": "Where “and” joins values, the source holds several entries; their conditions need not be identical. Equal values may be shown once. Inconclusive results are not listed. More than one record can exist for a structure, and the calls need not agree. Calls of active or inactive are those of the source. The calls were made as follows, unless noted: active = hit-call score of the fitted dose curve at least 0.9, where 1 is the maximum; inactive = score below 0.9.",
  "data": [
    {"smiles": "CO/C=C(/C(=O)OC)c1ccccc1COc1cccc(C(F)(F)F)n1", "values": [
      {"measurement": "AC50", "setting": "[1]", "result": "5.76 µM (active)"},
      {"measurement": "AC50", "setting": "[2]", "result": "272 nM (active) and 453 nM (active)"},
      {"measurement": "AC50", "setting": "[3]", "result": "822 nM (active) and 381 nM (active)"},
      {"measurement": "AC50", "setting": "[4]", "result": "229 nM (active) and 493 nM (active)"},
      {"measurement": "AC50", "setting": "[5]", "result": "280 nM (active) and 327 nM (active)"},
      {"measurement": "AC50", "setting": "[6]", "result": "594 nM (active) and 761 nM (active)"},
      {"measurement": "AC50", "setting": "[7]", "result": "231 nM (active) and 490 nM (active)"},
      {"measurement": "AC50", "setting": "[8]", "result": "534 nM (active) and 582 nM (active)"},
      {"measurement": "AC50", "setting": "[9]", "result": "364 nM (active) and 752 nM (active)"},
      {"measurement": "AC50", "setting": "[10]", "result": "179 nM (active) and 398 nM (active)"},
      {"measurement": "AC50", "setting": "[11]", "result": "212 nM (active) and 741 nM (active)"},
      {"measurement": "AC50", "setting": "[12]", "result": "218 nM (active) and 739 nM (active)"},
      {"measurement": "AC50", "setting": "[13]", "result": "245 nM (active) and 751 nM (active)"}
    ]},
    {"smiles": "Nn1cnnc1", "values": [
      {"measurement": "outcome", "setting": "[14]", "result": "inactive"},
      {"measurement": "AC50", "setting": "[15]", "result": "72.4 µM (active)"}
    ]},
    {"smiles": "Clc1ccc(C(c2ccccc2Cl)C(Cl)(Cl)Cl)cc1", "note": "(stereo unspecified)", "values": [
      {"measurement": "AC50", "setting": "[2]", "result": "2.03 µM (active)"},
      {"measurement": "AC50", "setting": "[3]", "result": "1.99 µM (active)"},
      {"measurement": "AC50", "setting": "[4]", "result": "4.03 µM (active)"},
      {"measurement": "AC50", "setting": "[5]", "result": "1.98 µM (active)"},
      {"measurement": "outcome", "setting": "[6]", "result": "inactive"},
      {"measurement": "outcome", "setting": "[7]", "result": "inactive"},
      {"measurement": "AC50", "setting": "[8]", "result": "7.78 µM (active)"},
      {"measurement": "outcome", "setting": "[9]", "result": "inactive"},
      {"measurement": "AC50", "setting": "[10]", "result": "2.71 µM (active)"},
      {"measurement": "AC50", "setting": "[11]", "result": "2.73 µM (active)"},
      {"measurement": "AC50", "setting": "[12]", "result": "215 nM (active)"},
      {"measurement": "AC50", "setting": "[13]", "result": "708 nM (active)"}
    ]},
    {"smiles": "CCC(=O)O[C@H]1CC[C@H]2[C@@H]3CCC4=CC(=O)CC[C@]4(C)[C@H]3CC[C@]12C", "values": [
      {"measurement": "outcome", "setting": "[14]", "result": "inactive"},
      {"measurement": "outcome", "setting": "[16]", "result": "inactive"},
      {"measurement": "outcome", "setting": "[17]", "result": "inactive"},
      {"measurement": "outcome", "setting": "[15]", "result": "inactive"}
    ]},
    {"smiles": "O=S(=O)(O)C(F)(F)C(F)(F)C(F)(F)C(F)(F)F", "values": [
      {"measurement": "outcome", "setting": "[2]", "result": "inactive"},
      {"measurement": "outcome", "setting": "[3]", "result": "inactive"},
      {"measurement": "AC50", "setting": "[4]", "result": "11.4 µM (active)"},
      {"measurement": "outcome", "setting": "[4]", "result": "inactive"},
      {"measurement": "outcome", "setting": "[5]", "result": "inactive"},
      {"measurement": "outcome", "setting": "[6]", "result": "inactive"},
      {"measurement": "outcome", "setting": "[7]", "result": "inactive"},
      {"measurement": "outcome", "setting": "[8]", "result": "inactive"},
      {"measurement": "outcome", "setting": "[9]", "result": "inactive"},
      {"measurement": "outcome", "setting": "[10]", "result": "inactive"},
      {"measurement": "AC50", "setting": "[11]", "result": "15 µM (active)"},
      {"measurement": "outcome", "setting": "[11]", "result": "inactive"},
      {"measurement": "AC50", "setting": "[12]", "result": "14200 nM (active)"},
      {"measurement": "outcome", "setting": "[12]", "result": "inactive"},
      {"measurement": "outcome", "setting": "[13]", "result": "inactive"}
    ]}
  ]
}
